# The list is not random: actives were taken first. Their share in the collection is about 1.8%.
# APP transl inh: inhibitors of APP translation via 5'UTR reporter, primary screen, APP 5'UTR luciferase, SH-SY5Y cells; SH-SY5Y APP 5'UTR-luciferase reporter, luminescence; inhibition, % at 2 µM; 0.82% of 190,000 active; AID 1285, 2008;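 active = inhibition above a set limit, derived from the sample mean plus 3 SD, cut at about 45% in these data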
# Ba/F3 V617F tox: reduced viability of JAK2V617F-dependent Ba/F3 cells, primary screen, JAK2V617F inhibitor project, cell-based, Ba/F3 EpoR-JAK2V617F, luminescence | inhibition, % at 5.6 µM | ATP luminescence | 1.1% of 220,000 active;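 active = inhibition above the campaign mean plus 3 SD over all tested compounds, cut at about 24% in these data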;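 also: cytokine-independent growth of Ba/F3 cells driven by EpoR plus mutant JAK2; 0% = DMSO-treated cells and 100% = JAK inhibitor I control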
# KLF5 inh: KLF5 expression inhibitors, primary screen, DLD-1 cells, luminescence. DLD-1 KLF5 promoter-luciferase reporter. inhibition, % at 5 µM. 0.23% of 290,000 active. AID 1700, 2009;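 active = inhibition above a per-plate limit of that plate's mean compound inhibition plus 3 SD, cut at about 60% in these data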;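 also: 0% = DMSO wells and 100% = LY294002 at 200 µM; higher means less KLF5 promoter-driven luciferase light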
# BaF3 tox: parental Ba/F3 cell viability inhibition, counter-screen for JAK2V617F inhibitor project, murine pro-B, CellTiter-Glo luminescence. CellTiter-Glo ATP luminescence. inhibition, % at 5.6 µM. 1.1% of 220,000 active;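 active = inhibition above a per-campaign cutoff, the mean inhibition of all tested compounds plus 3 SD, cut at about 27% in these data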;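 also: 0% = DMSO wells and 100% = JAK Inhibitor I control wells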
# IEC-6 tox: cytotoxicity in IEC-6 intestinal epithelial cells, primary screen, cytotoxicity control for KLF5 inhibitor project, cell-based, luminescence. IEC-6 cytotoxicity, luminescence viability. 0.78% of 290,000 active. inhibition, % at 5 µM; in the data active = inhibition above about 22%;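 also: 0% = plate median of test compound wells and 100% = cytotoxic reference compound wells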
# BaF3 tox 2: parental Ba/F3 cell viability inhibition, counter-screen for JAK2V617F inhibitor project, murine pro-B, CellTiter-Glo luminescence | 31% of 580 active | AID 1520, 2009 | cells kept alive by added IL-3 | shares compounds with Ba/F3 V617F tox | inhibition, % at 5.6 µM;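 active = cell growth inhibition above the hit limit set in the earlier mutant JAK2 cell screen, cut at about 27% in these data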;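 also: plate controls were DMSO-treated cells for no effect and JAK Inhibitor I control wells for full effect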
# JAK2V617F conf: viability loss in Ba/F3 EpoR-JAK2V617F cells, confirmation, JAK2V617F inhibitor project, cell-based, luminescence, triplicate; shares compounds with Ba/F3 V617F tox; CellTiter-Glo luminescence; inhibition, % at 5.6 µM; 66% of 580 active; AID 1521, 2009;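 active = mean inhibition above the hit cutoff derived in the earlier primary screen, cut at about 25% in these data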;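 also: 0% = DMSO-treated cells and 100% = JAK inhibitor I control wells; higher means lower luminescence from reduced cell ATP and viability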
# Starred values were filed as active, the others as inactive; nt = no result given.
SMILES,APP transl inh,Ba/F3 V617F tox,KLF5 inh,BaF3 tox,IEC-6 tox,BaF3 tox 2,JAK2V617F conf
Cc1ccc(NC(=O)C(=Cc2ccc(C(=O)O)cc2)C(=O)Nc2ccc(C)cc2C)c(C)c1,nt,36*,4,1,-8,6,61*
Cc1ncc([N+](=O)[O-])n1CCOC(=O)c1ccc(Cl)cc1Cl,10,-2,3,-2,1,nt,nt
O=C(O)c1csc(N/N=C/c2ccc(Br)cc2)n1,-9,6,-54,9,2,nt,nt
Cc1ccc(C(=O)N2CCN3C(=O)c4ccccc4C23c2ccc(Cl)cc2)cc1 (stereo not drawn),-2,28*,-9,22,17,16,36*
Cc1ccc(NC(=O)C2=C(c3ccccc3)S(=O)(=O)CCS2(=O)=O)cc1,93*,71*,2,0,7,40*,99*
Cc1cc(NC(=O)c2sc(Nc3ccc(F)cc3)nc2N)no1,-55,98*,-23,23,1,65*,99*
Cc1nc2cc(C)c(C)cc2s1,-10,2,-10,6,-3,nt,nt
Cc1ccc(NC(=O)c2ccc([N+](=O)[O-])o2)cc1C,44,37*,-33,3,45*,31*,93*
O=C(C=C=Nc1ccccc1)C(=O)N=C=Cc1ccccc1,nt,68*,-4,19,5,5,79*
Cc1ccc(C=Nc2ccccc2C(N)=O)cc1,17,42*,13,22,16,37*,78*
O=C1C2C3C=CC(C3)C2C(=O)N1c1ccc2c(c1)OCO2 (stereo not drawn),-6,57*,-4,2,3,-6,-6
COc1ccc(N2CCc3c(C)nc4c(OC)cc(OC)cc4c32)c(OC)c1,-4,48*,-10,7,1,6,64*
CN1CCN(C(=S)NC(=O)c2ccc(C(C)(C)C)cc2)CC1,17,0,12,3,10,nt,nt
O=C(O)/C=C/c1ccc([N+](=O)[O-])o1,18,0,-2,4,-8,nt,nt
O=C1CCCN1CCCN=c1c([N+](=O)[O-])nn(-c2ccc(Cl)cc2)n1O,6,32*,-18,25,18,8,38*
Cc1cc(NC(=O)COC(=O)C2CC(=O)N(c3ccccc3Cl)C2)no1 (stereo not drawn),nt,nt,-16,nt,-6,nt,nt
CCN(CC)S(=O)(=O)c1ccc(C(C)NC(=O)Cc2c[nH]c3ccccc23)cc1 (stereo not drawn),nt,nt,-35,nt,-9,nt,nt
O=C(c1c(F)cccc1F)N1CCCC(c2nc(-c3ccc(F)cc3)no2)C1 (stereo not drawn),nt,nt,-13,nt,-2,nt,nt
O=C(CNc1cccc(C(F)(F)F)c1)N/N=C/C1CCCCC1,27,1,-34,11,-2,nt,nt
c1ccc(Nc2nc(N3CCOCC3)nc(N3CCOCC3)n2)cc1,24,-2,-21,3,8,nt,nt
Cc1ccc(C(=O)N2CCN(c3nc4ccccc4n3C)CC2)cc1,nt,nt,-9,nt,3,nt,nt
COc1cccc(/C=N\NC(=O)Cn2nnc3ccccc32)c1O,0,-2,-9,4,-16,nt,nt
CC(OC(=O)Cn1nnc2ccccc21)C(=O)NC1CCCC1 (stereo not drawn),nt,nt,-3,nt,-1,nt,nt
c1ccc(CCNc2nc(-c3ccccn3)nc3ccccc23)cc1,nt,58*,1,9,8,10,88*
CCCCN1CN(Cc2ccccc2)CNC1=S,2,41*,3,5,-3,1,10
COc1cccc(/C=N/NC(=O)c2cc3c(OC)cccc3[nH]2)c1OC,2,1,-4,6,-1,nt,nt
Cc1cc(SCC(=O)Nc2cccc(S(=O)(=O)NC3=NCCCCC3)c2)c(C)cc1Br,-14,26*,-11,1,1,1,31*
COc1ccc(OC)c(S(=O)(=O)N2CCCC(N3CCN(c4ccccc4)CC3)C2)c1 (stereo not drawn),nt,nt,-6,nt,8,nt,nt
Cc1cc(SCC(=O)N/N=C/c2ccc(O)c(O)c2)c(C)cc1Br,25,44*,-16,11,-2,5,85*

# High-throughput results as filed in PubChem.
